Data: PubChem BioAssay (NCATS)
Results filed as inconclusive are left out. Calls of active or inactive are those of the source. The call rests on the fitted dose curve; in most records, active means well fitted inhibition curve with a large enough effect; inconclusive means small, poorly fitted or top-dose-only effect; inactive means flat fitted curve, though single readings scatter.

How the values were obtained:
[1] = Drug repurposing screens with cells derived from glioblastoma tumor samples (AID 1345199); conditions: GBM patient neurospheres viability, ATP luminescence, 48 h; further: nearly all actives have a fitted effect of over 40% in size
Summary of the method: (§1)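 Four patient lines of CD133+ GBM neurospheres were screened at several concentrations; hits were retested in those lines plus three slower-growing GBM lines, using 48-hour treatment and ATP-based viability.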

[2] = system: astro; assay: as above; conditions: viability, ATP luminescence, 48 h; series mostly up to 45.9 µM
Summary of the method: as §1

[3] = at 45.9 µM (top of the series), tumour line B
[4] = at 45.9 µM (top of the series), tumour line D
[5] = at 46 µM (top of the series), tumour line A
[6] = at 46.1 µM (top of the series), tumour line C
On the % scale 0 is the no-effect control and ±100 the full control effect.

CO/N=C(\C(=O)N[C@@H]1C(=O)N2C(C(=O)O)=C(C[N+]3(C)CCCC3)CS[C@H]12)c1csc(N)n1
inactive: activity, negative = cell killing [1, 3] -2.14% | activity, negative = cell killing [1, 4] 5.4% | activity, negative = cell killing [1, 5] -4.98% | activity, negative = cell killing [1, 6] -21.1% | Potency [2]

CO/N=C(\C(=O)N[C@@H]1C(=O)N2C(C(=O)O)=C(CSc3nc(C)c(CC(=O)O)s3)CS[C@H]12)c1csc(N)n1
inactive: activity, negative = cell killing [1, 3] -4.93% | activity, negative = cell killing [1, 4] 3.79% | activity, negative = cell killing [1, 5] -22% | activity, negative = cell killing [1, 6] -20.8% | Potency [2]

COC1=C(OC)C(=O)C(C/C=C(\C)CC/C=C(\C)CC/C=C(\C)CC/C=C(\C)CC/C=C(\C)CC/C=C(\C)CC/C=C(\C)CC/C=C(\C)CC/C=C(\C)CCC=C(C)C)=C(C)C1=O
inactive: activity, negative = cell killing [1, 3] 2.27% | activity, negative = cell killing [1, 4] -1.65% | activity, negative = cell killing [1, 5] -4.78% | activity, negative = cell killing [1, 6] 7.72% | Potency [2]

NC(N)=NCC1COC2(CCCCC2)O1 (stereo not given)
inactive: activity, negative = cell killing ([1]; at 20 µM (top of the series), tumour line C) -12.8% | activity, negative = cell killing ([1]; at 21.2 µM (top of the series), tumour line B) -14.2% | activity, negative = cell killing ([1]; at 21.2 µM (top of the series), tumour line D) -12.9% | activity, negative = cell killing ([1]; at 21.3 µM (top of the series), tumour line A) -18.6% | Potency [2]

COC(=O)CCC[N+](C)(C)C
inactive: activity, negative = cell killing [1, 3] 2.12% | activity, negative = cell killing [1, 4] -8.53% | activity, negative = cell killing [1, 5] -30.6% | activity, negative = cell killing [1, 6] -18.9% | Potency [2]

CC1(C)S[C@@H]2[C@H](NC(=O)C3(N)CCCCC3)C(=O)N2[C@H]1C(=O)O
inactive: activity, negative = cell killing [1, 3] -3.31% | activity, negative = cell killing [1, 4] -4.88% | activity, negative = cell killing [1, 5] -7.56% | activity, negative = cell killing [1, 6] -20.1% | Potency [2]

Nc1nc(=O)n([C@@H]2CS[C@H](CO)O2)cc1F
inactive: activity, negative = cell killing [1, 3] -1.96% | activity, negative = cell killing [1, 4] -4.58% | activity, negative = cell killing [1, 5] -12.2% | activity, negative = cell killing [1, 6] 2.71% | Potency [2]
